# The whole screen tested about 3,200 compounds, of which about 300 (9.4%) showed activity. Only a selection was taken, and actives are over-represented in it overall. A number with no mark means an inactive call.
# Tested on: A673/TR/shEF
# Experiment: cell viability (LOESS-normalised, relative to median of negative controls) (log2 ratio); higher = more viable cells (less compound effect), active = hit call of the paper (over 3 MAD below the median)
# Conditions: treatment time: 72 h
# Procedure, shortened: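 Doxycycline, present or absent from 24 h before compounds, was used to induce EWS-FLI1 shRNA knockdown in A673/TR/shEF Ewing sarcoma cells at 1,500 per well in 384-well plates. Cells then received library compounds at two or more concentrations, or DMSO controls, for three days. Viability was measured by CellTiter-Glo luminescence on an Envision reader, and per-plate LOESS correction, division by the negative-control median and log2 transformation followed.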
# [1] = 0.25 µM, library screen: screen1, EWS-FLI1 expression: high (no doxycycline)
# [2] = 0.25 µM, library screen: screen1, EWS-FLI1 expression: low (doxycycline-induced shRNA knockdown)
# [3] = 2.5 µM, library screen: screen1, EWS-FLI1 expression: high (no doxycycline)
# [4] = 2.5 µM, library screen: screen1, EWS-FLI1 expression: low (doxycycline-induced shRNA knockdown)
# [5] = 0.025 µM, library screen: screen2, EWS-FLI1 expression: high (no doxycycline)
# [6] = 0.025 µM, library screen: screen2, EWS-FLI1 expression: low (doxycycline-induced shRNA knockdown)
# [7] = 0.25 µM, library screen: screen2, EWS-FLI1 expression: high (no doxycycline)
# [8] = 0.25 µM, library screen: screen2, EWS-FLI1 expression: low (doxycycline-induced shRNA knockdown)
# [9] = 2.5 µM, library screen: screen2, EWS-FLI1 expression: high (no doxycycline)
# [10] = 2.5 µM, library screen: screen2, EWS-FLI1 expression: low (doxycycline-induced shRNA knockdown)
# [11] = 25 µM, library screen: screen2, EWS-FLI1 expression: high (no doxycycline)
# [12] = 25 µM, library screen: screen2, EWS-FLI1 expression: low (doxycycline-induced shRNA knockdown)
smiles,measurement,setting,value
COc1ccccc1CN1CCN(Cc2ccc(OC)c(OC)c2)CC1,cell viability (log2),[1],0.0157
same,cell viability (log2),[2],0.078
same,cell viability (log2),[3],0.0565
same,cell viability (log2),[4],0.0117
CC(C)(C)c1ccccc1OCC(O)CN1CCCCC1 (stereo not drawn),cell viability (log2),[1],0.09
same,cell viability (log2),[2],0.0909
same,cell viability (log2),[3],0.176
same,cell viability (log2),[4],0.0864
CC(=O)Oc1ccc(-c2coc3cc(OC(C)=O)ccc3c2=O)cc1,cell viability (log2),[1],0.152
same,cell viability (log2),[2],0.0716
same,cell viability (log2),[3],0.0709
same,cell viability (log2),[4],0.0455
CCOC(=O)C1(O)Oc2cc(OC)cc(OC)c2C(=O)C1c1ccccc1 (stereo not drawn),cell viability (log2),[1],0.122
same,cell viability (log2),[2],0.103
same,cell viability (log2),[3],0.112
same,cell viability (log2),[4],0.086
CCN(CC)CCCC(C)Nc1c2ccc(Cl)cc2nc2ccc(OC)cc12 (stereo not drawn),cell viability (log2),[5],0.148
same,cell viability (log2),[6],0.0788
same,cell viability (log2),[1],0.215
same,cell viability (log2),[2],0.197
same,cell viability (log2),[7],0.0911
same,cell viability (log2),[8],0.0849
same,cell viability (log2),[3],0.176
same,cell viability (log2),[4],0.252
same,cell viability (log2),[9],0.0338
same,cell viability (log2),[10],0.0518
same,cell viability (log2),[11],-4.23 (active)
same,cell viability (log2),[12],-2.71 (active)
CCN(CCO)CCCC(C)Nc1ccnc2cc(Cl)ccc12 (stereo not drawn),cell viability (log2),[1],0.00358
same,cell viability (log2),[2],0.138
same,cell viability (log2),[3],0.146
same,cell viability (log2),[4],0.0473
CCN(CC)CCCC(C)Nc1ccnc2cc(Cl)ccc12 (stereo not drawn),cell viability (log2),[5],0.158
same,cell viability (log2),[6],0.0518
same,cell viability (log2),[1],0.0569
same,cell viability (log2),[2],0.0751
same,cell viability (log2),[7],0.0978
same,cell viability (log2),[8],0.0902
same,cell viability (log2),[3],0.0579
same,cell viability (log2),[4],0.079
same,cell viability (log2),[9],0.0873
same,cell viability (log2),[10],0.0425
same,cell viability (log2),[11],0.0565
same,cell viability (log2),[12],0.0987
CC1(C)C(=O)CC[C@@]2(C)C1C[C@@H](O)[C@@]1(C)C3=CC(=O)O[C@@H](c4ccoc4)[C@]3(C)CCC21 (stereo partly drawn),cell viability (log2),[1],0.0874
same,cell viability (log2),[2],0.0583
same,cell viability (log2),[3],0.0284
same,cell viability (log2),[4],0.0454
COc1cc2c(cc1O)C(Cc1ccc(O)cc1)N(C)CC2 (stereo not drawn),cell viability (log2),[1],0.127
same,cell viability (log2),[2],0.111
same,cell viability (log2),[3],0.067
same,cell viability (log2),[4],0.114
O=C(O[C@@H]1Cc2c(O)cc(O)cc2O[C@@H]1c1cc(O)c(O)c(O)c1-c1c([C@H]2Oc3cc(O)cc(O)c3C[C@H]2O)cc(O)c(O)c1O)c1cc(O)c(O)c(O)c1,cell viability (log2),[1],0.0332
same,cell viability (log2),[2],0.0641
same,cell viability (log2),[3],0.0977
same,cell viability (log2),[4],-0.0327
COc1ncc(-c2ccc3nccc(-c4ccnnc4)c3c2)cc1NS(=O)(=O)c1ccc(F)cc1F,cell viability (log2),"0.103 µM, library screen: screen3, EWS-FLI1 expression: high (no doxycycline)",-0.686 (active)
same,cell viability (log2),"0.103 µM, library screen: screen3, EWS-FLI1 expression: low (doxycycline-induced shRNA knockdown)",-0.505 (active)
same,cell viability (log2),"0.308 µM, library screen: screen3, EWS-FLI1 expression: high (no doxycycline)",-1.07 (active)
same,cell viability (log2),"0.308 µM, library screen: screen3, EWS-FLI1 expression: low (doxycycline-induced shRNA knockdown)",-0.722 (active)
same,cell viability (log2),"0.926 µM, library screen: screen3, EWS-FLI1 expression: high (no doxycycline)",-1.88 (active)
same,cell viability (log2),"0.926 µM, library screen: screen3, EWS-FLI1 expression: low (doxycycline-induced shRNA knockdown)",-1.31 (active)
same,cell viability (log2),"2.8 µM, library screen: screen3, EWS-FLI1 expression: high (no doxycycline)",-2.85 (active)
same,cell viability (log2),"2.8 µM, library screen: screen3, EWS-FLI1 expression: low (doxycycline-induced shRNA knockdown)",-2.24 (active)
same,cell viability (log2),"8.3 µM, library screen: screen3, EWS-FLI1 expression: high (no doxycycline)",-3.29 (active)
same,cell viability (log2),"8.3 µM, library screen: screen3, EWS-FLI1 expression: low (doxycycline-induced shRNA knockdown)",-2.78 (active)
same,cell viability (log2),"25 µM, library screen: screen3, EWS-FLI1 expression: high (no doxycycline)",-3.83 (active)
same,cell viability (log2),"25 µM, library screen: screen3, EWS-FLI1 expression: low (doxycycline-induced shRNA knockdown)",-3.59 (active)
